About 1,600 (39%) of roughly 4,100 compounds were called active. Inconclusive results (about 25%) are left out. Some of the results follow. A number with no mark means an inactive call. The call rests on the fitted dose curve; in most records, active means well fitted inhibition curve with a large enough effect; inconclusive means small, poorly fitted or top-dose-only effect; inactive means no such curve, though single readings can be large or run the other way.
Test: qHTS Validation assay for Inhibitors of Plasmodium falciparum Dd2 growth in vitro; further: nearly all actives have a fitted effect of over 70% in size
Conditions: P. falciparum Dd2 in RBCs, SYBR Green growth, 72 h; series mostly up to 28.7 µM; activity change, negative = inhibition: at the top concentration
Procedure, shortened: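 P. falciparum Dd2-infected red blood cells (2.5% hematocrit, 0.3% parasitemia) grown 72 h at 37 °C under 5% O2 with compounds in a titration, 29 uM to 0.5 nM final. Growth read as SYBR Green-1 fluorescence after ~16 h lysis; artesunate 300 nM as positive control.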
On the % scale 0 is the no-effect control and ±100 the full control effect; potency means the concentration at half of the fitted maximal effect.

Compound	activity change, negative = inhibition	Potency
CCCc1noc(-c2ccn3c(CNC(=O)c4cccc(Cl)c4)nnc3c2)n1	-6.54%	
Fc1ccc(-c2ccc3ncc(Nc4ccnc(N5CCOCC5)c4)n3n2)cc1		1.72 µM (active)
O[C@H]1CC[C@@H](Cc2cc(COc3ccccc3)on2)O[C@@H]1CNCc1cccc(Cl)c1		2.11 µM (active)
CCOC(=O)c1ccc(NC2=CC(c3ccc(F)cc3)N(c3ccc(C(=O)OCC)cc3)C2=O)cc1 (stereo unspecified)		8.41 µM (active)
Cc1ccc(S(=O)(=O)N2CCC(C(=O)NCC3CC3)CC2)cc1	18.4%	
CC(C)(C)n1nnnc1C(c1cc2cc3c(cc2[nH]c1=O)OCO3)N1CCN(c2ccccc2)CC1 (stereo unspecified)		7.5 µM (active)
CN(Cc1ccc(-c2ccccc2)cc1)C(=O)C1CC1	11.1% [at 43.1 µM]	
O=C(CCc1nc2cccnc2n1Cc1ccccc1)NCc1cccc(Cl)c1	12.7%	
c1csc(-c2ccnc(N[C@H]3CO[C@H]4[C@@H]3OC[C@@H]4NCC3CCCCC3)n2)c1		12.2 µM (active)
COc1cc2c(cc1OC)C(c1ccccc1N)=NCC2	-18.1%	
CCCCC(=O)NC(c1ccc(C(C)C)cc1)c1ccc2cccnc2c1O (stereo unspecified)		7.5 µM (active)
COCCN1C(=O)CCc2cc(NC(=O)c3ccc4c(c3)OCO4)ccc21	-9.58%	
O=C1NC(=NC2CCCCC2)C2(CCCN([S+](=O)([O-])c3ccccc3)C2)N1c1cccnc1 (stereo unspecified)	-14.7%	
Cc1noc(-c2cccn3c(CNC(=O)c4cccc(N(C)C)c4)nnc23)n1	-9.65%	
CC(C)(C)OC(=O)N1CCC(c2c(C(=O)NCCN3CCc4ccccc4C3)cnn2-c2ccc(F)cc2F)CC1		5.31 µM (active)
CCN1CCN(c2cc(C)c3cc(NC(=O)/C=C/c4ccc(C)cc4)ccc3n2)CC1		4.22 µM (active)
COc1ccc(CNC(=O)CC[C@@H]2CNC(=O)[C@@H]3C[C@H](NCc4ccccc4)CN23)cc1	41%	
Cc1cn2nc(C(=O)NCc3ccccc3F)cc2c(N(C)Cc2ccccc2)n1	-11.1%	
Cc1ccc(C)c(N2CCN(CCCNC(=O)c3cnn(-c4ccc(F)cc4)c3C3CCN(C(=O)OC(C)(C)C)CC3)CC2)c1		2.66 µM (active)
COc1ccc(CN2CC(Oc3ccccc3C(=O)NCc3ccccc3)C2)c(OC)c1		10.6 µM (active)
O=C(CCn1c(=O)c2cccn2c2cccnc21)NCc1cccc(Br)c1	-0.311%	
CCOC(=O)c1[nH]c(C)c(CCC(=O)N2CCN(c3cc(C)ccc3C)CC2)c1C		1.33 µM (active)
COC(=O)[C@@H]1Cc2c([nH]c3ccccc23)[C@H]2C[C@H](N3CCCCC3)C[C@@H](c3ccccc3F)N21		5.96 µM (active)

Compound	activity change, negative = inhibition	Potency
O=C(Nc1cccc(-c2nnc3n2CCCC3)c1)c1ccoc1	-11.3%	
CCCNC(=O)N1CC[C@@H]2[C@H]1C(=O)N(c1cccc(F)c1)C(=O)N2Cc1cccs1	-10.5% [at 43.1 µM]	
COc1cc(C)ccc1OCCSc1nc2ccc(NC(=O)c3ccc(F)cc3)cc2s1		10.6 µM (active)
c1ccc(-c2nc(NCc3ccco3)c3ccccc3n2)nc1		5.96 µM (active)
O=C(C1CCC1)N1CCC2(CC1)CC(N(Cc1ccccc1)C1CC1)CCO2 (stereo unspecified)	-0.913%	
Cc1ccc(-c2cc3c(=O)n(CCNC(=O)c4cc(F)ccc4F)ccn3n2)c(C)c1	-1.76%	
Cc1cccc(OCCSc2nc3ccc(NC(=O)c4cccs4)cc3s2)c1		9.44 µM (active)
CC(=O)c1c(C)nc(C)nc1NC(=O)C(C)C	16.1%	
Cn1cc(C(=O)NCC2CN([S+](=O)([O-])c3ccccc3Cl)CC23CN(c2ccccc2)C3)cn1 (stereo unspecified)	-15.3%	
CCOC(=O)c1sc(NC(=O)C2c3ccccc3Oc3ccccc32)c(C(=O)OCC)c1C		2.66 µM (active)
CCNC(=O)N1CC[C@H]2CC(=O)N([C@H](C(N)=O)C(C)C)CC[C@H]2C1	37.8% [at 43.1 µM]	
CC(C)CN(CCNC(=O)c1cc(-c2ccc(Cl)s2)nc2ccccc12)CC(C)C		7.5 µM (active)
CC(C)=NOC(=O)c1c(C)noc1-c1snnc1C		6.68 µM (active)
CCc1ccccc1CN1CCC(CO)(CN2CCCC2)CC1	0.298%	
CC(=O)Nc1cccc(-c2ccnc(-c3nnc(C)n3Cc3ccccc3)c2)c1	-23% [at 43.1 µM]	
CC1CCCN(Cc2c(O)ccc3c(=O)c(-c4ccc(Cl)cc4)c(C(F)(F)F)oc23)C1 (stereo unspecified)		0.842 µM (active)
Cn1cc(C(NS(=O)(=O)c2cccc3c2OCCO3)C2CC(O)C2)cn1 (stereo unspecified)	14.4%	
CCCCCCSc1ccc([C@H]2N[C@@](Cc3ccccc3)(C(=O)OC)[C@H]3C(=O)N(CC)C(=O)[C@@H]23)cc1		3.35 µM (active)
COc1ccc(CCN(C)C(=S)Nc2cccc(C)c2)cc1OC		2.11 µM (active)
CC(C)C(=O)OCC(=O)[C@@]12O[C@H](C3CCCCC3)O[C@@H]1C[C@H]1[C@@H]3CCC4=CC(=O)C=C[C@]4(C)[C@H]3[C@@H](O)C[C@@]12C		2.66 µM (active)
O=C(Nc1ccc([C@@H](O)[C@H]2COCC(=O)N2Cc2ccc(F)cc2)cc1)c1ccc2c(c1)OCO2	-12.2%	
CCOC(=O)c1[nH]c(C)c(CCC(=O)N2CCN(c3cccc(C)c3C)CC2)c1C		1.33 µM (active)
CC1(CNc2ccccc2)COc2ccc(C(=O)NCCc3ccccc3)cc2N1 (stereo unspecified)	-37.5% [at 43.1 µM]	

Compound	activity change, negative = inhibition	Potency
CC(=O)Nc1ccc(S(=O)(=O)N2CCC(n3c(C)nc4cccnc43)CC2)cc1	23.5%	
CC(C)C[C@@]12C(=O)N(c3cccc(Br)c3)C(=O)N1[C@H](c1ccc(F)cc1)[C@@H]1C(=O)N(C3CCCCC3)C(=O)[C@@H]12		7.5 µM (active)
Oc1cccc(C(Nc2nccs2)c2ccc3cccnc3c2O)c1 (stereo unspecified)		7.5 µM (active)
Cc1ccc(CNCC(O)(c2ccccc2)c2ccc(Cl)cc2)cc1 (stereo unspecified)		2.99 µM (active)
Cc1cc(C)n(CC(=O)N2C[C@@H](COc3ccccc3)[C@H](C(N)=O)C2)n1	15.8%	
O=C(c1ccccc1F)N1CCCCCC1c1nnc(-c2ccccc2)o1 (stereo unspecified)	-13.5%	
O=C(c1ccc(-c2ncc3cnc(-c4cccc(F)c4)cn23)cc1)N1CCc2cccnc21	-17% [at 43.1 µM]	
Cc1ncsc1CN1CCCN(Cc2ccncc2)C(c2ccccc2)CC(=O)NCC1 (stereo unspecified)		8.41 µM (active)
O=c1[nH]c(N2CCOCC2)nc2c1CCN(Cc1cc(Cl)ccc1F)CC2		2.37 µM (active)
Cc1ccccc1C(=O)N1CCC(c2nn(-c3ccc(Cl)cc3)c(=O)[nH]2)CC1	-11.6%	
COC(=O)c1c(NC(=O)/C(C#N)=C/c2ccc(OC)cc2)sc2c1CCC2	23.8%	
CCc1noc(-c2cn(C3CCN(C(=O)c4ccc(N(C)C)cc4)CC3)nn2)n1	-18.2%	
C=CCN(Cc1ccccc1OCC)C(=O)c1ccc(N(C)S(C)(=O)=O)cc1	4.22%	
COc1ccc(C(=O)N2CCN3C(=O)N(C4CCOCC4)C[C@H]3C2)cc1	0% [at 43.1 µM]	
Cc1ncoc1C(=O)N1CCCCCC1c1nnc(-c2ccccc2)o1 (stereo unspecified)	-8.53%	
CCOc1ccc(-n2nc3cc(C)c(NC(=O)c4cc(OCC)c(OCC)c(OCC)c4)cc3n2)cc1	57.9%	
Cc1nc2c(c(-c3ccc(Cl)cc3)n1)CCN(C(=O)c1ccc(C(F)(F)F)cc1)CC2	31.3%	
Cc1cc(Br)ccc1NC(=O)c1ccc(NS(=O)(=O)c2c(C)noc2C)cc1	25%	
CCc1cc(=O)oc2cc(C)cc(OCC(=O)C(C)(C)C)c12		11.9 µM (active)
COc1cccc(/C=C/C(=O)Nc2ccc3nc(N4CCN(C)CC4)cc(C)c3c2)c1OC		5.96 µM (active)
Oc1ccccc1CN1CCCC(N2CCN(c3cccc(C(F)(F)F)c3)CC2)C1 (stereo unspecified)		1.33 µM (active)
COc1cc2c(cc1O)CC[n+]1cc3c(OC)c(OC)ccc3cc1-2		7.5 µM (active)
CCCn1c(SCC(=O)Nc2cc(Cl)ccc2Cl)n[nH]c1=O		5.31 µM (active)

Compound	activity change, negative = inhibition	Potency
O=c1cc(-c2ccccc2)c2ccc3c(c2o1)CN(Cc1cccc(Cl)c1)CO3		0.842 µM (active)
Cc1onc(-c2ccc(Cl)cc2)c1-c1ccnn1S(=O)(=O)c1cccc(C(F)(F)F)c1		4.73 µM (active)
Cc1nn(-c2ccccc2)c(C)c1/C=N/Nc1nc2ccccc2[nH]1		1.5 µM (active)
COc1ccc(-c2cc3c(=O)n(CCNC(=O)c4ccc(N(C)C)cc4)ccn3n2)cc1	-7.95%	
O=C(NCCCN1CCCC1)c1ccc2c(c1)N(S(=O)(=O)c1ccccc1F)CC2		9.44 µM (active)
N#C/C(=C\c1ccc(Sc2ccc(Cl)cc2)o1)c1nc2ccccc2[nH]1		2.99 µM (active)
C=C(C)COc1ccc(-c2ncnc(C(F)(F)F)c2-c2ccc(OC)cc2)c(O)c1		2.99 µM (active)
Cc1cc(Nc2ccc(Cl)cc2)nc(NCc2ccccc2)n1		0.422 µM (active)
CCc1ccc(-c2nn(CC(=O)NC3CCCCC3)c3c2cnc2ccc(OC)cc23)cc1		9.44 µM (active)
Cc1cc(Nc2cccc(F)c2)nc(NCc2ccccc2)n1		8.41 µM (active)
Cn1cnnc1-c1nn(C)c2c1CN(C(=O)c1cc3ccccc3[nH]1)CC2	-20.5%	
O=C1Nc2ccc(-c3cccc(C(F)(F)F)c3)cc2C(=O)N2CCN(C(=O)c3ccccc3)C[C@H]12	-28.5%	
COc1cccc(CNC(=O)CN2C(=O)NC3(CCC(C(C)(C)C)CC3)C2=O)c1 (stereo unspecified)	-13.8%	
Cc1nn(CCCC(=O)Nc2ccccc2C(F)(F)F)c(=O)c2nn(-c3ccccc3)c(C)c12	-20.3%	
Cc1noc(C)c1-c1cc2c(cc(-c3ccccc3)n2C)c(-c2cccnc2)n1		10.9 µM (active)
CCC1=C(C(=O)OC)C(c2cccc(F)c2)N2C(CC(=O)NCCc3cccs3)=CSC2=N1 (stereo unspecified)		9.44 µM (active)
CCn1cc(S(=O)(=O)N2CCCOCCNC(=O)[C@@H]3CCC[C@@H]32)cn1	1.04%	
Cc1cccc(-c2cc3nc(C)c(C)c(NCCCn4ccnc4)n3n2)c1		5.31 µM (active)
CC(C)(C)OC(=O)N1CCC(c2c(C(=O)NCCN3CCC(Cc4ccccc4)CC3)cnn2-c2ccc(F)cc2)CC1		5.31 µM (active)
C=C(C)CSc1nc2sc3c(c2c(=O)n1C1CCCCC1)CCN(C)C3		2.37 µM (active)
Cc1ccc(-c2nnc(Nc3ccc(OCC(N)=O)cc3)c3ccccc23)cc1S(=O)(=O)NCC1CCCO1 (stereo unspecified)		4.73 µM (active)
COc1ccc(Cn2c(C3CCN(C(=O)Cc4ccc(F)cc4)CC3)n[nH]c2=O)cc1	-12.2%	

Source: PubChem BioAssay AID1347416 (National Center for Advancing Translational Sciences (NCATS), 2020)
